# SMN2 splice enh = qHTS Assay for Enhancers of SMN2 Splice Variant Expression. Potency, µM (titrated, usually from 46.1 µM), for the others: top-dose activity change, positive = activation, usual class: activators. 2.8% of 210,000 active. HEK293 SMN2-luciferase splicing reporter, luminescence, 30-36 h. AID 1458, 2008; further: % of control where 0% means no effect; nearly all actives have a fitted effect of over 55% in size
#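 qHTS luciferase splicing reporter: luminescence rises when SMN2 exon 7 is included in transfected HEK293 cells. Compound exposure lasted 30-36 h at 37C, with 4.5 mM final sodium butyrate as control, followed by a ONE-Glo read.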
# NPC1 promoter act = qHTS Assay for NPC1 Promoter Activators | Huh7 NPC1 promoter luciferase reporter, 24 h | AID 485313, 2010 | 2.4% of 320,000 active | Potency, µM (series often up to 9.22 µM), without a hit: at the top dose activation, hits mostly activators; further: % of control where 0% means no effect; nearly all actives have a fitted effect of over 60% in size
#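 Stably transfected Huh7 (NPC1 promoter→luciferase), 1500 cells/well in Opti-MEM + 10% FBS, 2 h settle, then compound 24 h at 37 °C. Luminescence after 10 min with Amplite reagent.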
# FLuc counter = qHTS profiling assay for firefly luciferase inhibitor/activator using purifed enzyme and Km concentrations of substrates (counterscreen for miR-21 project); 6.9% of 360,000 active; Potency, µM (doses to about 57.5 µM), without a hit: at the top dose activity change, negative = inhibition, hits mostly inhibitors; Luciferin 4-monooxygenase (Photinus pyralis), P08659; AID 588342, 2011; purified FLuc, Km substrates, luminescence inhibition;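 further: plate controls were vehicle for no effect and reference inhibitor for full effect; nearly all actives have a fitted effect of over 55% in size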
# Target sequence (P08659 whole entry, looked up): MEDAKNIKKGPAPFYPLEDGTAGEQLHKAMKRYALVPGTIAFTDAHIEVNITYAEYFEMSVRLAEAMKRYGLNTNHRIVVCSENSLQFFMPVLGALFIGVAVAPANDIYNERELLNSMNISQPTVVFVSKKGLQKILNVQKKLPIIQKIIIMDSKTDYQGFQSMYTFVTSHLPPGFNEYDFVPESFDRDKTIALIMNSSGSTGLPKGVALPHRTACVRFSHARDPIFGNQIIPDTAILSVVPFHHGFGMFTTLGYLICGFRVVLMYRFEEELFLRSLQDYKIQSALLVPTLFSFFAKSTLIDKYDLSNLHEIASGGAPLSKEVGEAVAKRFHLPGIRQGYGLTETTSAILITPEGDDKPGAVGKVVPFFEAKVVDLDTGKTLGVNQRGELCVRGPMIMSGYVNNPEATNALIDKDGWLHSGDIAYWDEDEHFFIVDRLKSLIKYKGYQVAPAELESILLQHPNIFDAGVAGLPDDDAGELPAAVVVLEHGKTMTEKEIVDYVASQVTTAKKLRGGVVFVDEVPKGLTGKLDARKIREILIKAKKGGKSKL
#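 Purified P. pyralis luciferase, 10 nM final, with Km-level 10 uM D-luciferin and 10 uM ATP in 50 mM Tris acetate pH 7.5, 10 mM Mg acetate, 0.01% Tween-20, 0.05% BSA; 6-point qHTS titration about 60 µM downward; luminescence read.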
# Rab9 prom act = qHTS Assay for Rab9 Promoter Activators. Huh7 Rab9 promoter-luciferase reporter, luminescence, 24 h. Potency, µM (highest dose often 9.22 µM), without a hit: top-dose activation, negative = inhibition, most hits filed as activators. 2.8% of 320,000 active; further: % of control where 0% means no effect; nearly all actives have a fitted effect of over 60% in size
#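 Using Huh7 cells stably transfected with Rab9 promoter–luciferase, compounds were incubated 24 h at 37 °C, 5% CO2; luciferase luminescence was read 10 min after reagent addition.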
# ELG1 genotox = qHTS screen for small molecules that induce genotoxicity in human embryonic kidney (HEK293T) cells expressing luciferase-tagged ELG1 | 1.3% of 330,000 active | HEK293T ELG1-luciferase reporter, luminescence, 16 h | Potency, µM (highest dose often 46 µM), inactives show at the highest dose activity change, positive = activation, usual class: activators; further: % of control where 0% means no effect; nearly all actives have a fitted effect of over 60% in size
#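 Reporter readout depends on ELG1 protein level, which increases with genetic stress. After 16 hr compound exposure at 37 °C, luciferase activity was quantified using ONE-Glo.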
# * marks the source's active call; other numbers are inactive results; u = inconclusive; x = no result given; [ ] = remark or other dose. The list is not random: actives were taken first. Their share in the collection is about 7.5%. The call rests on the fitted dose curve; in most records, active means well fitted curve in the direction sought with a large enough effect; inconclusive means small, poorly fitted or top-dose-only effect, or another doubt; inactive means no such curve, though single readings can be large; an effect the other way counts as inactive or inconclusive. Potency means the concentration at half of the fitted maximal effect.
SMILES,SMN2 splice enh,NPC1 promoter act,FLuc counter,Rab9 prom act,ELG1 genotox
COc1cccc(NC(=O)N2CCN(c3cccc(C)c3C)CC2)c1,1.6%,17.8%,15.1µM*,2.6%,u
Cc1ccc(N=C/C(C(=O)C(F)(F)F)=C(\O)c2ccco2)cc1Cl,x,2.0%,9.53µM*,0.4%,u
CCCCOc1ccc(C(=O)Nc2nc3c(s2)CC(C)CC3)cc1 (configuration not stated),x,x,-13.1%,x,x
COc1ccccc1N/N=C(\C#N)C(=N)N1CCOCC1,u,3.2%,-5.7%,11.0%,-0.2%
Cc1cc(C)c(C)c(N=Nc2nc3ccccc3n2C)c1C,-41.3%,11.0%,10.7µM*,18.7%,u
O=C(NCCN1CCOCC1)c1cc(-c2cccc(Cl)c2)on1,x,3.9%,-6.8%,17.9%,-20.5%
CC(C)OC(=O)c1cccc(NC(=O)c2ccccc2)c1,u,u,13.5µM*,u,13.7%
CCOc1ccc2nc(NC(=O)Cn3c(C)csc3=O)sc2c1,x,14.1%,4.78µM*,6.7%,11.7%
COc1ccc(NC(=O)c2cc(C3CC3)on2)c(OC)c1,20µM*,u,u,u,18.4µM*
CC(C)CC(=O)NNC(=S)Nc1ccc(S(N)(=O)=O)cc1,7.0%,-2.5%,-19.4%,2.7%,-0.8%
Cc1nn(Cc2c(Cl)cccc2Cl)c(Cl)c1/C=N/NC(=O)c1cccnc1,13.9%,12.7%,9.53µM*,u,9.9%
Cn1c(=O)n(CC(=O)NC2CCCCC2)c(=O)c2ccccc21,x,1.0%,-2.2%,-0.6%,-7.0%
CCn1cnc2cc(NC(=O)c3ccco3)ccc21,5.01µM*,2.82µM*,10.7µM*,1.58µM*,18.4µM*
Cc1ccc(N(CC(=O)NCc2ccco2)C(=O)CCC(=O)Nc2nccs2)c(C)c1,x,-4.0%,-1.4%,-3.0%,-3.3%
O=C(CS(=O)CC(=O)N(CC(=O)NC1CCCC1)c1ccccc1F)Nc1ccc(F)cc1 (configuration not stated),x,-1.6%,1.1%,-3.2%,0.7%
O=C(OCC(=O)N1CCOCC1)c1ccccc1OCc1ccccc1,x,-1.1%,23.9µM*,-4.4%,0.6%
CC1=NN(C(N)=S)C(=O)C1N=Nc1cccc2ccccc12 (configuration not stated),u,u,16.9µM*,u,u
C/C(=N\NC(=O)c1cc2ccccc2cc1O)c1ccccn1,x,2µM*,4.78µM*,-24.4%,u
COc1cc(NS(=O)(=O)c2ccc3c(c2)CC(C)N3C(=O)C2CCC2)cc(OC)c1OC (configuration not stated),x,x,-15.8%,x,x
Cc1cc(N/N=C/c2ccc(Cl)cc2Cl)nc(NCc2ccccc2)n1,-49.0%,-9.3%,u,-10.4%,-9.2%
CCCCNC(=O)CCn1c(=O)c2ccccc2n(Cc2ccc(Cl)cc2)c1=O,-6.1%,-1.5%,-0.4%,-1.7%,0.5%
CC(=O)Nc1ccc(NC(=O)c2cc(-c3cc(C)cc(C)c3O)n[nH]2)cc1,x,8.3%,3.38µM*,2.8%,-7.1%
COc1ccc(CN2C(=O)C(=O)N(CC(N)=O)C2=O)cc1,20.3%,-1.4%,4.8%,0.7%,0.0%
COc1cccc(NC(=O)c2ccc(CN3CCOCC3)cc2)c1,u,3.98µM*,10.7µM*,3.16µM*,7.7%
COc1ccc(/C=C/C(=O)Nc2cc(C)nn2-c2nc3ccccc3[nH]2)cc1,11.2µM*,3.98µM*,1.69µM*,u,7.4%
SMILES,SMN2 splice enh,NPC1 promoter act,FLuc counter,Rab9 prom act,ELG1 genotox
CC/C=C\C/C=C\C/C=C\C/C=C\C=C\C(O)CCCC(=O)O (configuration not stated),1.0%,x,x,x,x
Cc1occc1C(=O)N/N=C/c1ccc2c(c1)OCO2,x,0.501µM*,3.79µM*,0.355µM*,u
CCN1C(=O)[C@H]2[C@@H](c3ccc(-c4ccc(OC)cc4)cc3)N[C@@](CC(C)C)(C(=O)OC)[C@H]2C1=O,x,-3.0%,-2.5%,-2.1%,-4.9%
COCCCNC(=O)c1cnn(-c2ccc(F)cc2F)c1C1CCNCC1,x,x,-0.2%,x,x
CC(O)CN=c1cc(-c2ccccc2)oc2ccc(Cl)cc12 (configuration not stated),16.7%,u,15.1µM*,u,u
COc1cccc2cc(C(=O)NCc3ccc(Cl)cc3)c(=N)oc12,x,-7.8%,u,-0.5%,-7.5%
Cc1noc(N)c1C(=O)Nc1ccc(C(C)(C)C)cc1,u,2.51µM*,3.38µM*,3.16µM*,u
Cc1ccc(/C=N/NC(=O)c2cccs2)o1,9.1%,15.6%,16.9µM*,1.6%,14.0%
COc1cccc(NC(=O)CNC(=O)c2ccc(OC)c(OC)c2)c1,1.2%,9.3%,-1.3%,-3.9%,-0.3%
COCC(=O)n1nc(-c2ccc(C)cc2)nc1NCc1ccc(F)cc1,u,15.8%,-17.6%,23.5%,18.1%
COc1ccc(CCNc2oc(-c3ccc(C)cc3)nc2C#N)cc1OC,-40.3%,6.5%,3.9%,-2.6%,9.4%
O=[N+]([O-])c1cc(-c2ccc(C(=S)N3CCOCC3)o2)ccc1Cl,25.5%,-9.8%,15.1µM*,7.5%,15.5%
CC(C)C(NS(=O)(=O)c1ccc2c(c1)oc(=O)n2C)C(=O)NCc1ccccc1 (configuration not stated),-0.8%,x,4.2%,x,x
CCOC(=O)C(Cc1ccc(O)cc1)NC(=O)CNC(=O)C1CCCN1C(=O)OC(C)(C)C (configuration not stated),x,-1.8%,-0.4%,-10.6%,2.2%
O=C(NCCCN1CCOCC1)C(=O)N/N=C/c1ccccc1O,x,-1.9%,0.2%,-3.2%,-4.3%
COc1ccccc1OCc1ccc(C(=O)Nc2ccccc2)cc1,x,u,-17.1%,u,7.3%
Cc1ccc2c(c1)C(=O)OC(C(=O)Nc1ccc(C(=O)O)cc1)C2 (configuration not stated),-3.4%,x,7.57µM*,x,x
Nc1nnc(SCCOc2cccc(Br)c2)s1,-2.3%,12.5%,u,14.4%,8.9%
Nc1nc(N)nc(COc2ccccc2)n1,11.2µM*,u,u,4.47µM*,u
COc1ccc(CN(CC(=O)NCc2ccc(F)cc2)C(=O)CCC(=O)Nc2ccccn2)cc1,x,-3.1%,1.2%,-5.9%,-8.2%
CCc1ccc(-n2c(C)cc(/C=N/NC(=O)c3ccncc3)c2C)cc1,-15.4%,3.7%,12µM*,-1.4%,-11.3%
C[C@@H](C(=O)NCc1nc2ccccc2[nH]1)[C@@H]1C[C@@]1(C)[C@@H](NC(=O)OCc1ccccc1)c1ccccc1,-23.5%,x,x,x,x
CC(/C=N/NC(=O)c1cc(-c2ccncc2)nc2ccccc12)=C\c1ccco1,-18.0%,-7.0%,-14.9%,-9.3%,1.8%
Cn1c(O)c(/C=N/NC(=O)c2cc3ccccc3cc2O)c2ccccc21,x,u,16.9µM*,3.55µM*,u
COc1cc(C(=O)Nc2cc3c(cc2N2CCCCC2)n(C)c(=O)n3C)cc(OC)c1OC,x,-1.4%,1.6%,2.6%,u
Cc1cc(C)c(C#N)c(OCC(=O)c2ccc(Br)cc2)n1,-10.8%,0.9%,-0.5%,6.2%,-0.9%
CC(=O)Nc1cc(-c2nc3ccccc3s2)ccc1C,20.4%,x,6.75µM*,x,x
